Data from ChEMBL document CHEMBL3988442, “University of Dundee, Small-Polar-MMV Screening Library” (2021).
In all, about 48,000 compounds went through this assay and about 13,000 (27%) showed an effect of 50% or more. The list shows a part of the results.

Test system: Wolbachia pipientis
Experiment: Anti-Wolbachia Cell-Based Screen
Format: functional
Set-up: scale not given: in the data most compounds retested in dose-response had high values
Conditions: 5 µM

| SMILES | Percent Effect [%] |
| --- | --- |
| O=C(CN1C=Nc2ccccc2S1(=O)=O)NC1CCCCC1 | -27.98 |
| CN(C)c1cc(CNC(=O)Nc2nncs2)ccn1 | 51.52 |
| COCCCNc1nccc(-c2c[nH][nH]c2=O)n1 | 1.466 |
| O=C(O)C(F)(F)F.O=C1N(CC2CC2)CCC12CCN(Cc1ccoc1)CC2 | 112.5 |
| NC(=O)CN1CCCC1c1ccccc1Br (stereo not drawn) | -4.067 |
| O=C(c1csc(C2CC2)n1)N1CCCCC1Cn1cccn1 (stereo not drawn) | 99.33 |
| CS(=O)(=O)NCc1cnc2n1CCN(Cc1ccsc1)CC2.O=C(O)C(F)(F)F | -2.337 |
| CC(c1ccc(C(=O)NCCc2nc(N)cc(O)n2)o1)N1CCCCC1 (stereo not drawn) | 6.141 |
| Cc1cc(C)nc(C2CCCN2C(=O)c2cnccn2)n1 (stereo not drawn) | 104.9 |
| Cc1noc(C(C)N2CCc3[nH]c4ccc(Cl)cc4c3C2)n1 (stereo not drawn) | 55.06 |
| COc1ncccc1C(Cc1ccsc1)NC(=O)Cn1cccnc1=O (stereo not drawn) | 115.2 |
| Cc1nccn1-c1ccc(=O)n(CCNC(=O)c2ccccn2)n1 | 116.7 |
| O=C(NCC1CCS(=O)(=O)C1)Nc1ccccn1 (stereo not drawn) | 11.69 |
| COc1cc(CNc2ccc(Cl)cc2)ccc1OCC(=O)O | 106 |
| COC(=O)[C@@H]1CN(C(=O)Nc2ccccc2)CCN1C(C)=O | -6.785 |
| Cl.Cl.NCC(=O)N1CCCC(c2cncc(Nc3ncccn3)n2)C1 (stereo not drawn) | -7.502 |
| CN(Cc1cccnc1)C1CC2(CCN(C(=O)c3cscn3)CC2)C1 | -13.69 |
| NC(=O)c1ccc(N2CCCCC2)c(NC(=O)c2ccc(F)cc2F)c1 | -3.643 |
| O=C(O)C1(n2ccc(-c3ccco3)n2)CCN(Cc2cccnc2)CC1 | 100.5 |
| CN(Cc1nccn1C)C(=O)c1cccc(CCC(C)(C)O)c1 | -1.939 |
| CN(CCNC(=O)c1scnc1Cl)c1ccccc1 | -4.925 |
| CCc1cnc(N2CCC(=O)N(CC3CC3)C(C(C)C)C2)nc1 (stereo not drawn) | -22.71 |
| COCCNC(=O)NCc1ccc(OC(C)C)c(F)c1 | 2.22 |
| COCCN1CCC(Cc2cnc(-c3ccccc3C(=O)O)cn2)CC1 | 103.8 |
| Cc1cc(C(=O)NCCN2CCCCC2C)nn1C(C)(C)C (stereo not drawn) | 107.2 |
| Cc1cnn(CCC(=O)N2CCN(c3ncccc3Cl)CC2)c1 | 8.116 |

| SMILES | Percent Effect [%] |
| --- | --- |
| COc1c(CNCCNC(=O)c2ccco2)c(C)nn1C | 8.194 |
| Cc1noc([C@@H]2CC[C@@H]3[C@@H](CCN3c3nnc(C)s3)O2)n1.O=C(O)C(F)(F)F | 108.3 |
| Cc1cccc(CN2C(=O)C[C@H]3[C@@H]2CCN3Cc2ccc(F)cc2)n1.O=C(O)C(F)(F)F.O=C(O)C(F)(F)F | 93.32 |
| Cc1ccc(OCCCC(=O)NC(C)c2ccc(S(N)(=O)=O)cc2)cc1 (stereo not drawn) | 31.07 |
| Cc1ncncc1C(=O)N1CCCC(n2ccnc2C)C1 (stereo not drawn) | 90.56 |
| COC(=O)N1CCCC(NC(=O)NCc2nc(C)cs2)C1 (stereo not drawn) | -5.295 |
| COC(=O)C1(NCc2nc(C)c(C)o2)CCC(C)CC1 (stereo not drawn) | -8.144 |
| COc1ccc(CN2CCCN(c3cc(C(N)=O)ccn3)CC2)cc1 | 15.11 |
| Cc1ncc(S(C)(=O)=O)c(N(C)CCCc2cnn(C)c2)n1 | 106.8 |
| CN(Cc1nnc(C2CC2)n1C)C1CCN(Cc2ccon2)C1 (stereo not drawn) | -8.64 |
| COc1cccc(C(=O)N2C[C@@H](C(=O)O)[C@H](c3ccccc3C)C2)c1 | -3.21 |
| CCc1ccccc1OC1CN(C(=O)c2cccs2)C1 | 3.168 |
| CN(Cc1ccn[nH]1)Cc1c[nH]nc1-c1ccc(F)cc1 | 4.933 |
| CCC(C(=O)NC(C)(C)C)n1cccc(OC)c1=O (stereo not drawn) | -8.788 |
| Cc1cccc(CNC(=O)CCc2c(C)nc3cc(O)nn3c2C)n1 | 101.6 |
| CC(C)OCCCNC(=O)CSc1nnc(OC(C)C)s1 | -7.044 |
| Cc1ccc(C(=O)N2CCOC(c3nc(C(C)(C)C)n[nH]3)C2)c(=O)[nH]1 (stereo not drawn) | -10.02 |
| COCC1CN(Cc2cc(C)on2)Cc2cn(C)nc21 (stereo not drawn) | 6.327 |
| CCN1C[C@H]2CCN(C(=O)Nc3ccccc3C)CC[C@H]2S1(=O)=O | 5.146 |
| CN(C)Cc1ccc(C2CCCCN2C(=O)c2cccnn2)cc1 (stereo not drawn) | -5.621 |
| CN1C(=O)C[C@@H]2[C@@H]1CCN2S(=O)(=O)Cc1ccccc1 | -5.88 |
| CC(C)C(=O)N1CCCC2(C1)CN(c1nncs1)CCO2.O=C(O)C(F)(F)F (stereo not drawn) | 94.93 |
| Cc1csc(S(=O)(=O)N2CCN(C)C3(CCC(=O)N(C)CC3)C2)c1 (stereo not drawn) | -20.06 |
| Cn1cnc2c1C(COCC1CC1)CN(C(=O)c1cccs1)C2 (stereo not drawn) | -12.17 |
| NC(=O)C1(c2cnccn2)CCCN1Cc1ccncc1 (stereo not drawn) | 100.7 |
| COCCOCCNC(=O)c1ccc(N2CCC(C)=N2)cc1 | -11.91 |

| SMILES | Percent Effect [%] |
| --- | --- |
| CC(Nc1nc2c(cnn2C)c(=O)[nH]1)c1ccc(F)cc1 (stereo not drawn) | -20.73 |
| O=C1CN(CC2CC2)Cc2nc(NCCc3ccccn3)sc21 | 91.68 |
| O=C(c1ccc[nH]1)N1C[C@H]2CC[C@@H]1CN(C1Cc3ccccc3C1)C2 | -8.418 |
| CC(c1nc(C2CC2)no1)N1CCN(Cc2ccccc2F)CC1 (stereo not drawn) | 3.653 |
| O=C(c1cccs1)N1CCC(n2nc(-c3ccco3)ccc2=O)CC1 | -4.214 |
| O=C(CC(F)(F)F)N1CCC2(CCCN(c3nncs3)C2)C1 (stereo not drawn) | -11.31 |
| O=C(NCc1ccccc1CO)C1COc2ccccc21 (stereo not drawn) | -7.77 |
| COc1cc2[nH]c(C(=O)O)cc2c(OC)c1C | 98.44 |
| CCC(CNC(=O)Nc1cnn(CC)c1)N1CCc2ccccc2C1 (stereo not drawn) | 115.3 |
| Cn1ccc(CNC(=O)N2CCCC3(C2)OCCO3)c1 | -4.368 |
| CNC(=O)CN1CC[C@H]2CN(C(=O)c3ccccc3F)C[C@H]2C1.O=C(O)C(F)(F)F | 86.74 |
| CCCc1noc(C(C)S(=O)(=O)Cc2nc(C3CC3)no2)n1 (stereo not drawn) | -3.55 |
| NC(=O)C1CN(C(=O)Nc2ccccc2N2CCCCCC2)CCO1 (stereo not drawn) | 3.966 |
| CCc1ncc(C(=O)N(C)CC2Cc3ccccc3O2)cn1 (stereo not drawn) | -1.94 |
| CC(NC(=O)NCCCOc1ccccc1F)c1nncn1C (stereo not drawn) | 6.488 |
| CCc1ncc(CN2CCCC3(CCC(=O)N(CCC(C)C)C3)C2)cn1 (stereo not drawn) | -16.36 |
| CN(C)C(=O)CN1CCCC1c1cccc(Cc2ccccc2F)n1 (stereo not drawn) | 121.7 |
| O=C(c1cnns1)N1CCN(c2ccc(F)cc2Cl)CC1 | -2.521 |
| Cc1csc(CCNC(=O)C2CCOC2)n1 (stereo not drawn) | 0.3325 |
| Cn1cnc(S(=O)(=O)NCCCN2CCCCCC2=O)c1Cl | 103.8 |
| COC(C)c1noc(CN2CCCNCC2)n1 (stereo not drawn) | -0.5202 |
| CN(C)CC(=O)N1CCC2(CC1)COc1ccccc1S(=O)(=O)N(C)C2 | 75.94 |
| CC(C)(C)CCN1CCCC(Cn2cc(CCO)nn2)C1 (stereo not drawn) | -5.43 |
| CN(Cc1ccccc1)CC(C)(C)NC(=O)c1ccc(C(N)=O)cn1 | 12.65 |
| COc1cc(C(C)=O)ccc1OCC(=O)c1cccn1C | 70.23 |
| CN(Cc1cc(-c2ccncc2)no1)Cc1nccn1C | 1.044 |

| SMILES | Percent Effect [%] |
| --- | --- |
| CCn1cc(CNC(=O)CCc2nnc(-c3ccc(C)s3)o2)cn1 | 1.856 |
| CC(Cn1cccn1)NC(=O)NCCN1CCc2ccccc2C1 (stereo not drawn) | 1.571 |
| COc1cccc(-c2cc(NCc3nc(C)cs3)n(C)n2)c1 | -29 |
| CCN(CC)CC[C@H]1CN(C(=O)CC(C)(C)C)CC[C@H]1CC(=O)O | -10.9 |
| Cc1nc(C)c(CCN2CCC(Oc3ccccc3F)CC2)s1 | -50.47 |
| Cc1cccc(-n2cc(C(=O)N3CCn4c(C)nnc4C3)nn2)c1 | 7.104 |
| Cc1cc(CN2C[C@H](N3CCOCC3)[C@@H]3OCCC[C@@H]32)oc1C.O=C(O)C(F)(F)F.O=C(O)C(F)(F)F | -6.636 |
| NC1(c2nc(-c3cccs3)cc(=O)[nH]2)CCCC1 | 0.7263 |
| Cc1cc(C2CCCN(C(=O)COc3cc(F)ccc3F)C2)n[nH]1 (stereo not drawn) | -12.04 |
| Cc1cc(C(=O)N2CCC(c3nccn3CCCN(C)C)CC2)no1 | 1.64 |
| CO[C@H]1CC[C@H]2[C@H]1OCCN2Cc1ccc(F)c(F)c1.O=C(O)C(F)(F)F | 110.9 |
| CN(CCN1CCCC1=O)S(=O)(=O)CC1CCCC1 | -3.28 |
| CNC(=O)c1ccc(Cn2ccnc2S(C)(=O)=O)cc1 | -4.025 |
| O=C(c1cccc2c1OCCO2)N1CCCC(n2ccnc2)C1 (stereo not drawn) | -8.704 |
| Clc1ccccc1OC1CCN(CC2CCOC2)CC1 (stereo not drawn) | -1.584 |
| CS(=O)(=O)N1CCC(c2nc3ccc(-c4cccc(F)c4)cn3n2)CC1 | 121.7 |
| Cc1cc2c(cc1Cl)C=CC1(CCN(CC(=O)N3CCOCC3)CC1)O2 | 104 |
| CC(C)N1CCc2c(c(COc3cncnc3)nn2CC2CC2)C1.O=C(O)C(F)(F)F | -1.489 |
| Brc1cnc(NCCCOCC2CCOC2)nc1 (stereo not drawn) | -7.311 |
| CCc1cccc(C)c1NC(=O)c1ccccc1N(C)S(C)(=O)=O | 89.09 |
| CS(=O)(=O)c1nccn1Cc1ccc(OC(F)F)cc1 | -0.8084 |
| Cc1cccc(C2(O)CCN(C(=O)c3ccc(N(C)C)cc3)CC2)c1C | -4.914 |
| Cc1nccn1-c1cccc(C2CCCN(C3CCCCC3)C2)n1 (stereo not drawn) | -27.27 |
| COc1nc2c(cc1C(=O)N1CCCOC(CN3CCCC3)C1)CCC2 (stereo not drawn) | -1.335 |
| Cc1ccc(C)c(-n2ncc(C(=O)N(C)CCc3ccccn3)c2N)c1 | 159.7 |
